# Screens from PubChem.
# The list is not random: actives were taken first. Their share in the collection is about 1.8%.
# Gli-Sufu antag = Gli-Sufu pathway antagonism; Sufu-KO-LIGHT fibroblasts, Gli luciferase reporter luminescence; inhibition, % at 5 µM; actives 0.74% (n = 340,000); AID 588413;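 active means inhibition above about 55%, limit read from the data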;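 further: 0% = DMSO-treated cells and 100% = wells with medium but no cells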
# Beta cell apopt = beta cell apoptosis inhibition | INS-1E cytokine-induced death, ATP luminescence, 48 h; percent of positive-control rescue, neutral wells zero | protection from apoptosis, % (test concentration not listed) | actives 0.8% (n = 300,000);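 active means Every replicate reaches about 75%, or at least half do and their mean reaches it too, limit read from the data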;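 further: 0% = cytokine-treated negative control wells and 100% = positive control rescue; higher means more ATP so stronger rescue from cytokine killing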
# 697 NFkB inh = lowers PMA/ionomycin-induced NF-kB signal in 697 B cells; 697 B-cell NF-kB luciferase reporter, 16 h; inhibition, % at 4 µM; actives 0.33% (n = 330,000); AID 435022; in the data active means inhibition above about 35%
# Jurkat NFkB inh = lowers PMA/ionomycin-induced NF-kB signal in Jurkat cells; PMA/ionomycin-induced NF-kB luciferase reporter, luminescence; actives 0.53% (n = 330,000); inhibition, % at 4 µM; in the data active means inhibition above about 50%
# * marks the source's active call; other numbers are inactive results; nt = no result given.
SMILES,Gli-Sufu antag,Beta cell apopt,697 NFkB inh,Jurkat NFkB inh
COc1ccc2nc(C)cc(N/N=C/c3ccccc3)c2c1,16.4,96.1*,-28.0,38.3
CN(CC(=O)N1CCN(c2ccccn2)CC1)S(=O)(=O)c1ccc(Cl)cc1,21.8,3.2,7.8,-5.7
O=C(C1CCC1)N1CCc2cc(S(=O)(=O)Nc3ccc4c(c3)OCCO4)ccc21,49.4,78.6*,-41.2,20.8
Nc1c(C(=O)Nc2ccc(S(=O)(=O)N3CCCC3)cc2)sc2nc3ccc(OC(F)(F)F)cc3cc12,7.8,98.0*,-16.0,-1.5
COc1ccccc1NC(=S)NCc1ccco1,6.0,nt,-10.6,6.1
O=C(NC1=NCCS1)C1CCN(S(=O)(=O)c2ccc(Cl)cc2)CC1,nt,-20.9,20.0,11.3
CC(C)(C)S(=O)(=O)c1cnc(N2CCCCC2)nc1N,-2.7,-3.2,2.6,-14.4
COc1ccc([C@@]23Oc4cc(OC)cc(OC)c4[C@]2(O)[C@H](O)[C@H](C(=O)N(C)C)[C@H]3c2ccccc2)cc1,76.8*,nt,nt,nt
CN(c1c(C#N)c(C(F)(F)F)nn1C)N(S(C)(=O)=O)S(C)(=O)=O,-3.7,-13.7,3.8,6.8
Cc1cccc(NC(=O)Cn2c(/C=C/c3ccccc3)nc3ccccc32)c1,-28.2,80.2*,-7.6,-23.2
Cc1cc(-c2ccccc2)c2c(n1)sc1c(O)cc(=O)[nH]c12,6.8,-1.5,9.0,1.7
CCCCNC(=O)c1cc2c(=O)n(CC)c3ccccc3c2s1,28.6,1.6,23.9,6.9
COCCCn1c(=O)c2sccc2n2c(CCCC(=O)NCc3cccc(OC)c3)nnc12,-14.8,-2.3,-35.9,13.6
CCOc1ccc(/C=C/C(O)=C2/C(=O)N(C)C3(C)CC2c2ccccc2O3)cc1OC (configuration not stated),8.7,-0.2,-16.8,35.0
CCOC(=O)c1sc(N(Cc2ccccc2)C(=O)COC(=O)c2cnccn2)nc1C,-8.4,nt,-6.7,-0.5
C#CCOCCOCCOCCNc1nc(N2CCN(C(=O)CCCCCCCCCCNC(=O)[C@H](CO)n3cc(CCCCCN)nn3)CC2)nc(N2CCN(C(=O)CCCCCCCCCCNC(=O)[C@H](CCCN=C(N)N)n3cc(C[C@@H](C)CC)nn3)CC2)n1,nt,88.7*,-16.2,-6.5
COc1ccccc1NC(=O)COC(=O)[C@@H]1CCCN1C(=O)c1cccs1,4.7,-2.9,13.3,9.0
CCOC(=O)c1cnc2ccc(OCC)cc2c1N1CCN(c2ccccc2)CC1,10.3,104.8*,-10.4,-5.2
CC(Oc1cccc(Cl)c1)C(=O)Nc1cc(S(=O)(=O)N2CCOCC2)ccc1N1CCCCC1 (configuration not stated),15.7,110.4*,-27.7,-5.2
Nc1c(C(=O)Nc2ccc(S(=O)(=O)N3CCCC3)cc2)sc2nc3cc4c(cc3cc12)CCC4,7.9,100.0*,nt,nt
CCc1nnc(NC(=O)c2cccc(C(=O)Nc3nnc(CC)s3)n2)s1,84.6*,76.2*,nt,nt
Oc1cc(-c2ccc(N3CCCCC3)nc2)cc2cccnc12,21.4,96.1*,-74.6,-82.8
COC(=O)c1ccc2nc(NC(=O)CSCC(=O)OCC(=O)c3ccccc3)sc2c1,-6.5,-5.8,0.2,-8.7
Cc1cc(N/N=C/c2ccc(O)cc2O)nc(-c2ccccc2O)n1,0.7,75.9*,nt,nt
CCN(CC)c1ccc(C(=C2C=CC(=[N+](CC)CC)C=C2)c2ccc(N(CC)CC)cc2)cc1,87.2*,nt,nt,nt
SMILES,Gli-Sufu antag,Beta cell apopt,697 NFkB inh,Jurkat NFkB inh
Cc1ccc(-n2ncc3c2CCCC3NC(=O)c2ocnc2C)cc1C (configuration not stated),58.8*,79.9*,27.4,45.4
COC(=O)C1=C(C(=O)OC)[C@@H]2Nc3ccccc3[C@@]23C[C@@H](C(=O)OC)N(C(=O)COCc2ccccc2)C3=N1,-4.6,-3.3,11.0,21.8
COc1cc([N+](=O)[O-])ccc1NC(=O)Nc1nc2c(s1)CCCC2,4.0,nt,-2.6,3.8
C#CCOCCOCCOCCNc1nc(N2CCN(C(=O)CCCCCCCCCCNC(=O)[C@H](CCCCN)n3cc(C[C@@H](C)CC)nn3)CC2)nc(N2CCN(C(=O)CCCCCCCCCCNC(=O)[C@H](CCCN=C(N)N)n3cc(C[C@@H](C)CC)nn3)CC2)n1,16.6,98.9*,-48.4,-12.4
O=C(NC(CSCc1ccccc1)C(=O)N/N=C/c1ccc(O)cc1O)c1ccc([N+](=O)[O-])cc1 (configuration not stated),75.9*,78.5*,-6.8,49.9
COc1cc(NC(=O)c2cnc(N)s2)cc(C(=O)Nc2cccc(C(F)(F)F)c2)c1,-4.3,2.5,-18.2,-20.5
COc1ccc(O)c(/C=N/Nc2nc(Nc3ccccc3)nc(-n3nc(C)cc3C)n2)c1,16.2,96.0*,28.2,19.8
C=CCN=C1NN=C(c2cc(C)n(CCOC)c2C)CS1,57.9*,-2.1,-61.6,-20.2
C#CCOCCOCCOCCNc1nc(N2CCN(C(=O)CCCCCCCCCCNC(=O)[C@H](CCCCN)n3cc(C)nn3)CC2)nc(N2CCN(C(=O)CCCCCCCCCCNC(=O)[C@H](CCCN=C(N)N)n3cc(C[C@@H](C)CC)nn3)CC2)n1,9.7,99.5*,-5.5,-7.2
C=C(NC(=O)C(=C)NC(=O)c1csc(C2=NC3c4csc(n4)C4NC(=O)c5csc(n5)C(C(C)(O)C(C)O)NC(=O)C5CSC(=N5)/C(=C/C)NC(=O)C(C(C)O)NC(=O)c5csc(n5)C3(CC2)NC(=O)C(C)NC(=O)C(=C)NC(=O)C(=C)NC(=O)C(C(C)C)NC2C=Cc3c(C(C)O)cc(nc3C2O)C(=O)OC4C)n1)C(N)=O (configuration not stated),65.7*,nt,nt,nt
NC(=O)CSC1=N/C(=C\c2ccco2)C(=O)N1c1ccc(OC(F)F)cc1,-8.8,-1.8,16.0,11.6
O=C(CCCn1nnnc1CN1CCOCC1)N1CCC(c2ccccc2Cl)C1 (configuration not stated),19.9,-2.9,-7.3,-9.0
COc1ccc(Nc2nccc(-c3ccc([N+](=O)[O-])cc3)n2)cc1,-9.4,-4.6,-15.4,6.8
CCN(CC)S(=O)(=O)c1ccc(N/N=C(\C)c2ccc(OC)cc2O)nc1,24.6,96.7*,-21.3,20.1
O=C(Nc1cccnc1)c1cccs1,-3.8,89.0*,1.9,-9.8
c1ccc(C2(Cn3ccc4ccccc43)OCCO2)cc1,-5.5,113.6*,23.4,-4.0
CCc1ccccc1N(CC)C(=O)CCc1nc(-c2ccc(C)cc2)no1,6.9,3.2,-5.5,8.9
COc1ccc2oc(-c3ccc(NC(=O)c4ccc(N5CCOCC5)c([N+](=O)[O-])c4)cc3)nc2c1,-6.5,13.5,-227.3,-15.2
